Experimental data from PubChem BioAssay (NCI).
“And” between values parts separate entries of the source, which are not always exact repeats. Equal entries are not always repeated. The panel holds about 83,000 compounds, 20% with a hit somewhere; the sample as a whole holds those more often.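 Single-dose data. Exposure time 48 hours. Values below 10 considered active.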 Unmarked numbers belong to inactive results. The source made the active and inactive calls.

Legend:
Assay in all cases: NCI-60 one-dose screen, 48 h (100 = growth as untreated, 0 = no growth, -100 = all killed)
Conditions in all cases: 10 µM unless noted
NCI-H23 lung = system: NCI-H23 lung
NCI-H322M lung = system: NCI-H322M lung
HOP-62 NSCLC = system: HOP-62 NSCLC
NCI-H460 lung = system: NCI-H460 lung
HOP-92 NSCLC = system: HOP-92 NSCLC
NCI-H522 lung = system: NCI-H522 lung
A549/ATCC NSCLC = system: A549/ATCC NSCLC
786-0 renal = system: 786-0 renal
COLO 205 colon = system: COLO 205 colon
DU-145 prostate = system: DU-145 prostate
K-562 leukemia = system: K-562 leukemia
MALME-3M melanoma = system: MALME-3M melanoma
MDA-MB-231 breast = system: MDA-MB-231 breast
RXF 393 renal = system: RXF 393 renal
SF-268 CNS = system: SF-268 CNS
SF-295 CNS = system: SF-295 CNS
SF-539 CNS = system: SF-539 CNS
UACC-257 melanoma = system: UACC-257 melanoma
M14 melanoma = system: M14 melanoma

Structure (SMILES)	growth (NCI-H23 lung)	growth (NCI-H322M lung)	growth (HOP-62 NSCLC)	growth (NCI-H460 lung)	growth (HOP-92 NSCLC)	growth (NCI-H522 lung)	growth (A549/ATCC NSCLC)	growth (786-0 renal)	growth (COLO 205 colon)	growth (DU-145 prostate)	growth (K-562 leukemia)	growth (MALME-3M melanoma)	growth (MDA-MB-231 breast)	growth (RXF 393 renal)	growth (SF-268 CNS)	growth (SF-295 CNS)	growth (SF-539 CNS)	growth (UACC-257 melanoma)	growth (M14 melanoma)
CCN(CC)c1ccc(/C=N/NC(=O)c2ccc(NS(C)(=O)=O)cc2)c(O)c1	23.3%	25.2%	13.2%	3.18% (active)	38.9%	12.5%	12.3%	1.77% (active)	5.67% (active)	31.3%	14.2%	4.46% (active)	38.4%	-9.12% (active)	22.7%	9.79% (active)	7.08% (active)	-6.91% (active)	0.206% (active)
C/C(CC1(O)C(=O)Nc2ccccc21)=N\O (centres undefined)	101%	102%	95.2%	101%	93.9%	91.3%	102%	101%	103%	109%	99.6%	96.2%	94.8%	103%	98.3%	98.6%	94.7%	105%	97.9%
Cn1cc(-c2nc(N)nnc2-c2c[nH]c3ccc(Br)cc23)c2cc(F)ccc21	93.3%	86.1%	103%	97.7%		89.1%	103%	98.3%	103%	96.4%	56.4%	94.2%	90.2%	93.6%	86.9%	106%	95.1%	109%	102%
C#Cc1cc(OC)c(C(=O)Nc2ccc(F)cc2C(=O)Nc2cccc(S(=O)(=O)C(F)(F)F)c2)cn1	-49.4% (active)	88.9%	16.3%	26.6%	-65.7% (active)	-69.3% (active)	-7.6% (active)	-78.7% (active)	52.2%	46.8%	5.65% (active)	-33.4% (active)	-24.4% (active)	-1.43% (active)	-38.1% (active)	-83.2% (active)	-87.1% (active)	55.7%	16.7%
O=C1CSC(c2cn(-c3ccccc3)nc2-c2ccc(Cl)cc2)N1c1ccccc1 (centres undefined)	96.9%	112%	99.6%	111%	100%	95.7%	98.1%	106%	120%	115%	109%	115%	107%	126%	109%	99.5%	99%	102%	99.3%
N#Cc1cccc(-c2cc(-c3ccc4c(c3)OCCO4)[nH]n2)c1	50%	54.8%	43.5%	15%	75.5%	23.8%	47.8%	63.4%	20.2%	34.7%	13.6%	36.1%	42%	32.4%	61%	27.1%	25%	71.1%	7.59% (active)
CN1CCN(Cc2ccc(NC(=O)c3cncc(C#Cc4cnc5ccc(OCC(F)F)nn45)c3)cc2C(F)(F)F)CC1	-51.2% (active)	-35.4% (active)	-76.6% (active)	-85% (active)	-30.7% (active)	-75.9% (active)	-61.6% (active)	-90.3% (active)	-87.7% (active)	-85.8% (active)	0.0269% (active)	-86.2% (active)	-66.7% (active)	-81% (active)	-56.6% (active)	-76.6% (active)	-90.6% (active)	-33.7% (active)	-89% (active)
CCOC(=O)C(=O)Nc1ccc2c(ccn2C(=O)c2cccc(F)c2)c1	95.8%	93.8%	95.9%	100%	78.9%	96.1%	102%	97.6%	108%	67.7%	101%	102%	107%	104%	99%	92%	91.5%	99.1%	95.3%
O=C(/C=C/Nc1ccc(S(=O)(=O)Nc2ncccn2)cc1)c1ccc(N=Cc2c(O)[nH]c3ccccc23)cc1	96.5%	114%	108%	105%	93.6%	98.7%	102%	96.2%	117%	116%	97.1%	127%	99.9%	113%	112%	105%	102%	101%	109%
Brc1cc(-c2cc(-c3ccc4c(c3)OCCO4)[nH]n2)cs1	52.2%	70.8%	61%	24.1%	65.2%	29.6%	42.8%	79.2%	57.8%	54.2%	15%	35.5%	51.6%	47.5%	62.6%	41.7%	41%	76.4%	35%
CC[C@]12C=CCN3CC[C@]4(C(=C(C(=O)OC)C1)Nc1cc5c(cc14)[C@@H]1[C@H](O5)[C@@H](O)[C@@]4(CC)CC(C(=O)OC)=C5Nc6cc(O)ccc6[C@@]56CCN1C46)C32 (some centres undefined)	-40.9% (active)	0.163% (active)	16.6%	10.3%	35.5%	-22.8% (active)	20.2%	6.94% (active)	-48% (active)	22%	3.36% (active)	19.3%	21%	-40.2% (active)	6.98% (active)	8.14% (active)	4.2% (active)	21.8%	15.7%
O=C(CCCCCCN1CC(=O)N2[C@@H](c3ccc(Cl)s3)c3[nH]c4ccccc4c3C[C@H]2C1=O)NO	41.1%	46%	61.5%	39.4%		3.19% (active)	73.4%	81.1%	54%	57.9%	27.5%	21.9%	43.8%	37.7%	81.6%	37.1%	40.9%	53.4%	51.8%
O=C(CCCCCCNC(=O)C(O)(O)C(F)(F)F)Nc1ccc(Cl)cc1	24.3%	44%	4.42% (active)	23.3%		-22.3% (active)	20.7%	35.7%	-57.4% (active)	17.6%	14.4%	9.88% (active)	36.2%	-23.7% (active)	22%	0.336% (active)	28.6%	31%	34.4%
Cc1[nH]c(C(=O)Nc2ccc(C(N)=O)cc2N2CCOC(C)C2)c(Cl)c1Cl (centres undefined)	96.2%	95.1%	98.4%	102%	107%	95.1%	99.6%	92.9%	124%	104%	92.2%	99.1%	95.7%	102%	98.8%	103%	95.7%	108%	101%
CCN(CC)S(=O)(=O)c1ccc(-c2nc(C(Cl)Cl)nc3cc(C)nn23)cc1	14.6%	57.1%	5.6% (active)	8.65% (active)	-5.03% (active)	56%	0.55% (active)	92.5%	-18.7% (active)	15.9%	8.36% (active)	-7.09% (active)	-0.482% (active)	13.3%	56.1%	48%	50.7%	59.3%	4.27% (active)
CN1CCN(c2ccc(Nc3nc(NCCCNS(=O)(=O)c4cccc(F)c4)c4sccc4n3)cc2)CC1	84%	68%	96.6%	19.9%	58.7%	-1.42% (active)	44.8%	-24.1% (active)	27.1%	43.4%	12.5%	-83.6% (active)	36.1%	-71.4% (active)	44.2%	6.24% (active)	-80.4% (active)	-64% (active)	-62.2% (active)
Cc1ccccc1NC(=O)Nc1nc2ccc([N+](=O)[O-])cc2s1	5.79% (active)	9.34% (active)	2.78% (active)	5.87% (active)	-24.6% (active)	-10.9% (active)	9.2% (active)	13.1%	10.9%	20.3%	5.43% (active)	-6.54% (active)	17.6%	12.1%	18.6%	6.9% (active)	13.6%	-1.96% (active)	19.9%
O=C(CCCCCC/C=C\c1csc(Br)n1)NO	95.2%	100%	88.9%	85.8%	102%	65.6%	91.9%	104%	95%	87.7%	50.5%	66.7%	98.4%	97%	108%	95.4%	78.9%	82%	93.9%
Nc1cc(C(=O)N/N=C\c2ccc(OC(F)F)c(OC3CCCC3)c2)nn1CC(O)c1ccccc1 (centres undefined)	95.7%	103%	101%	105%	84.1%	88.9%	95.3%	107%	112%	105%	88.4%	112%	97.5%	96.3%	100%	101%	98.6%	104%	110%
Cc1ncn(-c2ccc(/C=N/Nc3ccnc4cc(Cl)ccc34)cc2)c1C	54.1%	45.5%	102%	-52.3% (active)	-28.2% (active)	-66.2% (active)	0.0933% (active)	-89.4% (active)	-96.5% (active)	8.97% (active)	0.733% (active)	-88.7% (active)	-16.8% (active)	-43.7% (active)	21.5%	-72.5% (active)	-60.7% (active)	-67.2% (active)	-88.5% (active)
CCOC(=O)c1cccnc1Nc1ccc(NC(=O)Nc2ccc(Cl)c(C(F)(F)F)c2)cc1	10.1%	68.9%	54.1%	17.2%	-8.46% (active)	21%	42.8%	68%	31.7%	32.6%	13.4%	51.4%	95.8%	93.7%	73.5%	9.85% (active)	75.6%	58%	42.7%
COc1cc(-c2nc(-c3ccccc3)[nH]c2-c2ccnc(NCCCNS(=O)(=O)c3ccc(C(F)(F)F)cc3)n2)ccc1Cl	30.8% and 57%	82.2% and 76.4%	88.3% and 55.4%	14.3% and 26.7%	41.3% and 49.4%	60.6% and 26.8%	31% and 29.3%	33.3% and 35.6%	48.8% and 11.1%	52.6% and 59.5%	18% and 23.5%	102% and 62.4%	57% and 55.8%	18.5% and 16.3%	37.9% and 49%	13.4% and 22.6%	65.6% and 55.5%	64.2% and 51.2%	18.7%
CN1CCN(Cc2ccc(NC(=O)c3cncc(C#Cc4cnc5ccc(N)nn45)c3)cc2C(F)(F)F)CC1	4.35% (active)	12.4%	-1.79% (active)	14.9%	-22.7% (active)	12.5%	38.2%	50.1%	-41.8% (active)	17.7%	6.78% (active)	-36.6% (active)	2.36% (active)	-9.41% (active)	6.31% (active)	53.8%	3.36% (active)	55.3%	-1.8% (active)
C=C(C)[C@@H]1CC[C@]2(C(=O)N3CCN(C)CC3)CC[C@]3(C)[C@H](CC[C@@H]4[C@@]5(C)CC[C@H](OP(=O)(OCC)OCC)C(C)(C)[C@@H]5CC[C@]43C)[C@@H]12	83.1%	101%	96.2%	91.3%		81.7%	75.6%	70.3%	90.8%	101%	29.6%	106%	83.6%	59.5%	87.3%	89.4%	84.8%	82.9%	102%
CCCCCc1ccc(S(=O)(=O)Nc2cc(-c3csc(N)n3)ccc2OC)cc1	88.7%	103%	108%	99.5%	97.3%	84.9%	88%	99.1%	117%	107%	83.9%	96.1%	92%	99.7%	94.7%	84.8%	89.7%	107%	103%
COc1ccc(/C=N/N=C(/c2ccccc2)c2ccc3nc(-c4ccc(Cl)cc4)[nH]c3c2)cc1	91.1%	84.3%	99.3%	90%	106%	72.9%	75.1%	76.9%	72%	86.5%	47.9%	90.6%	95%	83.3%	88.7%	81.3%	87.7%	101%	75.3%
Cn1ncc2c(C(=O)c3ccc(F)cc3)nc(C(C)(C)C)nc21	95.8%	97.8%	94.8%	101%	56.4%	91.8%	91.9%	101%	108%	102%	104%	89.7%	102%	94.1%	97.3%	99.6%	97.1%	94.3%	100%
